# Data published in publication PMC4336329 (PLoS ONE, 2015).
# In all, about 310,000 compounds went through this assay and about 14,000 (4.5%) showed an effect of 50% or more. Effects have a minus sign here. The full list was thinned out, with strong results kept by preference.
# Biological target: human ether-à-go-go-related gene (hERG) potassium channel (human, UniProt Q12809)
# Assay: primary screen, population patch clamp on CHO cells stably expressing hERG; higher = less effect of the substance
# 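Also: peak tail current of the secondary pulse compared with the same well before compound.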
# Chain of human ether-à-go-go-related gene (hERG) potassium channel (Q12809 whole entry, looked up): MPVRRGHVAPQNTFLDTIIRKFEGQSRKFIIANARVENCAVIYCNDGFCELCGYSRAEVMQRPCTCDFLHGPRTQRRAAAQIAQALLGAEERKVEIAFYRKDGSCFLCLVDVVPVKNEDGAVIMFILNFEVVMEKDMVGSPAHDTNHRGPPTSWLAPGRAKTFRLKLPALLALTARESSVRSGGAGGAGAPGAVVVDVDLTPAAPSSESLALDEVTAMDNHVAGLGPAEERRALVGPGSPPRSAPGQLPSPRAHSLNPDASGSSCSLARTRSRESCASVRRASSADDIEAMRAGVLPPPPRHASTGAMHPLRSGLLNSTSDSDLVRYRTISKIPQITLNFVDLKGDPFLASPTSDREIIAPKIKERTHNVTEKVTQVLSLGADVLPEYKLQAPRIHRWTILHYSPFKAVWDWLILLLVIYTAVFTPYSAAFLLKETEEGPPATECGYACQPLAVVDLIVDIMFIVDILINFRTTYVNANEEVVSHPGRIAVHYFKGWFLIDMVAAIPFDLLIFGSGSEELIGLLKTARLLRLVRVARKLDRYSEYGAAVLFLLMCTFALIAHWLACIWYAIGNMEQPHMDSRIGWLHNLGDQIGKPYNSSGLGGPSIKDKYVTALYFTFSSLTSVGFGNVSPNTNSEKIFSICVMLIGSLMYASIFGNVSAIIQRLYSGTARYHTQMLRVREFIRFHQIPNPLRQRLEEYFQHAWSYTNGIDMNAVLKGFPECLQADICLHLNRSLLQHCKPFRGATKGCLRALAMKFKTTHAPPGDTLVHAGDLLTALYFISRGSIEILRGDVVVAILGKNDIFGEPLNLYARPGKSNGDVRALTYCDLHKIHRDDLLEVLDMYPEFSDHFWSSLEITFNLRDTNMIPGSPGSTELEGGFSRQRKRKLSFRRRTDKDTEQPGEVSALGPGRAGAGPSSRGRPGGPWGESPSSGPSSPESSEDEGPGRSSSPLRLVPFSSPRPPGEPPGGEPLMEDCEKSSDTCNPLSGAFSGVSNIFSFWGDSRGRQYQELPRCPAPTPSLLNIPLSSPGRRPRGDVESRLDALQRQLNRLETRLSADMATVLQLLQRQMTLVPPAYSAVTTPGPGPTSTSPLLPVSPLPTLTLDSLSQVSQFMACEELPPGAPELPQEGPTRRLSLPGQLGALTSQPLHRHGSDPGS
row,SMILES,"hERG current change (%, negative = inhibition) at 10uM [%]"
1,Cc1c(-c2ccccc2)oc2c(C(=O)N3CCN(c4ccccc4F)CC3)cccc2c1=O,-8.63
2,O=C(NCc1ccc(F)cc1)C1CCN(c2cnccn2)CC1,-64.9
3,Cc1ccc(C(C)C)c(OCC(=O)Nc2ccc3c(c2)nc(CCN2CCCCC2)n3C)c1,-75.8
4,CCC1CCCN1Cn1cnc2c([nH]c3ccccc32)c1=O (stereo not drawn),-62.1
5,O=C(N=C1SC2CS(=O)(=O)CC2N1Cc1ccc(F)cc1)C1CCCO1 (stereo not drawn),-5.58
6,CC(=NCCN1CCN(C(=S)Nc2ccccc2)CC1)C1=C(O)CC(C)(C)CC1=O,-15.3
7,Cc1ccc(C(=O)NCCNC(=O)c2ccccc2)cc1,8.24
8,Cc1ccc(-c2nn3c(C)nnc3c3ccccc23)cc1S(=O)(=O)NCCO,11
9,CCn1cc(CN2CCc3c([nH]c4ccccc34)C2c2cccc(OC)c2OC)c(C)n1 (stereo not drawn),7.99
10,O=C(C1CCN(S(=O)(=O)c2ccc(F)cc2)CC1)N1CCOCC1,15.3
11,O=C(NCCc1c[nH]c2ccccc12)C1CCN(S(=O)(=O)c2ccccc2)CC1,-17.1
12,CCCCCC(=O)N1CCN(S(=O)(=O)c2ccc3c(c2)OCCO3)CC1,-61
13,Cc1cc(Cn2nnc3ccccc32)c(O)c(C(C)(C)C)c1,19.3
14,CC(=O)N[C@@H](C)C(=O)N1CCC(n2nccc2NC(=O)CCCc2ccccc2)CC1,-2.4
15,O=S1(=O)CCS(=O)(=O)C1c1ccccc1,-1.95
16,CCNC(=O)NC(=O)CSc1ccccc1F,10.7
17,COC(=O)CCN(C(=O)c1cc(OC)c(OC)c(OC)c1)c1ccccn1,6.81
18,Cc1cc(NC(=O)c2c(-c3ccccc3Cl)noc2C)no1,5.88
19,Cc1ccc(C(=O)N2CCN(c3ccc([N+](=O)[O-])c(N4CCOCC4)c3)CC2)cc1,-60
20,CC(=O)c1cccc(OCC(=O)Nc2cccc(C(=O)Nc3c(C)n(C)n(-c4ccccc4)c3=O)c2)c1,-7.78
21,Cc1cccn2c(=O)nc(SCC(=O)N3CCN(c4ccccc4)CC3)nc12,-67.6
22,O=C(CO/N=C/c1ccc(OC(F)F)cc1)NC1CCCCC1,-8.59
23,CCOC(=O)C1CCN(C(=S)Nc2cc(OC)c(OC)cc2C(=O)OC)CC1,-10.9

row,SMILES,"hERG current change (%, negative = inhibition) at 10uM [%]"
1,CCn1c(NCc2ccc(OC)cc2)nc2ccccc21,-21.7
2,COc1cccc(CNC(=O)C2CCN(Cc3cnn(-c4ccccc4)c3-n3cccc3)CC2)c1,-71.3
3,O=C(CCc1ccncc1)NC1CCCc2c1cnn2-c1cc(F)cc(F)c1 (stereo not drawn),-56.5
4,NC(=O)c1ccsc1NC(=O)CCS(=O)(=O)c1ccccc1,1.27
5,CC(C)(C)C(=O)/C=C(\N)c1ccncc1,1.74
6,CC(C)N(Cc1nccn1C)C(=O)c1cc(COc2ccc3ncccc3c2)on1,9.33
7,Cl.ON=C1c2cc(OCCN3CCCCC3)ccc2-c2ccc(OCCN3CCCCC3)cc21,-58.1
8,CN(C)CCCN(C(=O)c1ccc(S(=O)(=O)N2CCc3ccccc32)cc1)c1nc2ccc(Cl)cc2s1.Cl,10.5
9,CCN1CCc2c(sc(NC(=O)Cc3ccccc3)c2C(N)=O)C1.Cl,-20.3
10,COc1cc(CNCc2ccccn2)ccc1OCC(=O)NC1CCCCC1.Cl,-14.5
11,Cc1cc(C)nc(SCCc2ccncc2)n1.Cl,9.82
12,COc1ccc(N(CC(O)CN2CCOCC2)S(=O)(=O)c2ccc(C)cc2)cc1 (stereo not drawn),-45.2
13,Cn1c(=O)c2c(ncn2CC(COCc2ccccc2)OCc2ccccc2)n(C)c1=O (stereo not drawn),-12.1
14,CCOC(=O)Cc1csc(NS(=O)(=O)c2ccc([N+](=O)[O-])cc2)n1,7.89
15,Cc1cccc(N=C2C(=O)Nc3c(Cl)cccc32)c1,18.5
16,Cc1ccc(Cn2nnc3c(=O)[nH]c(C4CCN(C(=O)c5cccs5)CC4)nc32)cc1,-33
17,O=C1CC2(CCCCCC2)Oc2ccccc21,-6.74
18,CC(C)Oc1cccc(C(=O)C2CCCN(C(=O)c3cc(C4CC4)[nH]n3)C2)c1 (stereo not drawn),-19.9
19,COCCn1c(SCC(=O)Nc2cccnc2Cl)nc2cc(Cl)ccc2c1=O,-29.6
20,Cc1ccc(C)c(-n2c(=O)c(C#N)cc3c(=O)n4ccccc4nc32)c1,30.5
21,Cc1nc2ccccc2c2oc(C(=O)N3CCC(C)CC3)cc12,-30.5
22,CC(C)C(c1nnnn1Cc1ccc(F)cc1)N1CCN(Cc2ccc3c(c2)OCO3)CC1 (stereo not drawn),-43.3
23,NC(=O)C1(S(=O)(=O)c2ccccc2)CCCCC1,13.2

row,SMILES,"hERG current change (%, negative = inhibition) at 10uM [%]"
1,CC(C)CNC(=O)C1CCN(S(=O)(=O)c2ccc(-n3cnnn3)cc2)CC1,-55.3
2,Br.CCCCCCCCCCCCn1ccc(=N)cc1,-60.2
3,CC(NC(=S)Nc1ccccc1Cl)C(c1cccs1)N1CCCC1 (stereo not drawn),-10.2
4,CCNCCNc1ccc([N+](=O)[O-])c2cccnc12,-22.8
5,COc1cccc(Nc2c([N+](=O)[O-])cncc2[N+](=O)[O-])c1,-2.64
6,CC1(C)CC2(CCO1)OC(=O)CC2C(=O)Nc1cccc2ccccc12 (stereo not drawn),12
7,CCN(CCCNC(=O)C1CCN(S(=O)(=O)CC)CC1)c1ccccc1,-21.7
8,Cc1ccc(-n2c(SCC(=O)Nc3ccc4c(c3)OCO4)nnc2-c2ccccn2)cc1,4.28
9,Cc1ccc2[nH]c3c(c2c1)CN(C(=O)CN1CCCCC1)CC3,-31.8
10,Cc1ccc(-c2cc[n+](Cc3ccccc3)cc2)cc1.[Cl-],-5.47
11,Cc1ccc2c(Cl)cc(Cl)c(OCC(=O)NCCc3ccccn3)c2n1,-42.7
12,Cc1ccc(/C=N/NC(=O)c2cc3c(ccc4ccccc43)o2)cc1[N+](=O)[O-],3.49
13,Fc1ccc(N=c2ssnc2Cl)c(F)c1,22.1
14,Cl.OCCNc1nc(N2CCN(Cc3ccccc3)CC2)nc2ccccc12,-68.3
15,Cc1ccc(C)c(-n2c(SCC(=O)Nc3nnc(C)s3)nnc2-c2ccoc2C)c1,5.96
16,CCc1ccc(NCc2ccc(OC)c(Cn3ccnc3)c2)cc1,-10.5
17,CCc1ccc(OCC(=O)Nc2nnc(-c3ccco3)s2)cc1,11.5
18,Cc1ccc(C(=O)N(CN2CCCC2=O)c2ccccc2)cc1,-1.3
19,CCOC(=O)N1CCN(S(=O)(=O)c2ccc3c4c(cccc24)C(=O)N3)CC1,-14.5
20,COc1ccc(N2CC(C(=O)Nc3nc4ccc(OC)cc4s3)CC2=O)cc1 (stereo not drawn),-58.8
21,Cc1c(C)n(C)c2ccc([N+](=O)[O-])cc12,-4.04
22,CCc1nnc(NS(=O)(=O)c2ccc(NC(=O)/C=C/c3ccc(F)cc3)cc2)s1,8.28
23,Cc1cc(C)cc(NC(=S)Nc2ccccn2)c1,-8.14

row,SMILES,"hERG current change (%, negative = inhibition) at 10uM [%]"
1,CN(C)C1(CNC(=O)c2ccc(NS(=O)(=O)c3ccc(Cl)c(Cl)c3)cc2)CCCCC1,-74.1
2,O=C(CN1C(=O)NC(Cc2ccccc2)C1=O)Nc1ccc(OC(F)(F)F)cc1 (stereo not drawn),-13.9
3,COc1ccc(OC)c(N(CC(=O)N2CCCCC2)S(=O)(=O)c2ccc(OC)c(OC)c2)c1,10.6
4,CCN(Cc1ccc(OC)c(COC)c1)CC1CCCN(CCc2cccc(F)c2)C1 (stereo not drawn),-67.7
5,Cc1cc(=O)[nH]c(SCC(=O)Nc2nc(-c3ccccc3)c(-c3ccccc3)o2)n1,3.76
6,O=C(CCc1ccccc1)NCCCN1CCOCC1,12.3
7,Cc1ccc(C)c(S(=O)(=O)N2CCN(CC(=O)Nc3sccc3C#N)CC2)c1,-57.7
8,CSCCC(=O)N1CCC(n2nccc2NC(=O)CCCc2ccccc2)CC1,-5.8
9,CCCCCCCCN1[C@@H](CC(=O)OC)c2cc(C(F)(F)F)ccc2S1(=O)=O,1.99
10,COc1cccc(C(=O)NNC(=O)c2ccccc2-n2cccc2)c1,34.4
11,Cl.Fc1ccc(-c2ccc(CNCc3ccccn3)o2)cc1Cl,-34.9
12,CCOC(=O)C1=c2/c(=C/c3ccncc3)c(N)c(C(=O)OC)n2C(=O)C(c2ccncc2)S1 (stereo not drawn),1.36
13,COc1ccc(NC(=O)c2cc([N+](=O)[O-])ccc2NC(=O)CNCc2ccccn2)c(OC)c1,7.29
14,CCOC(=O)N1CCC(N2CC34C=CC(O3)C(C(=O)Nc3ccc(OCC)cc3)C4C2=O)CC1 (stereo not drawn),-18.7
15,Cl.O=C1Cc2ccccc2Sc2cc(OCCCN3CCCCC3)ccc21,-69.8
16,Cc1cc(C)n2nc(C(=O)OC(C)C(=O)c3ccccc3)nc2n1 (stereo not drawn),17.9
17,COCCNC(=O)CN1CCC(NC(=O)Nc2ccccc2)CC1,-8.21
18,CC1(C)OC(C)(C)/C(=C/Nc2ccccc2)C1=O,10.2
19,CNC(=O)/C(C#N)=C/c1ccc(-c2ccc(OC)cc2[N+](=O)[O-])o1,-1.67
20,O=C1CC2(CCN(C(=O)COc3ccccc3)CC2)Oc2ccccc21,-67.4
21,O=S(Cc1cc(Oc2ccccc2)nc(-c2ccccc2)n1)c1ccccc1 (stereo not drawn),-7.69
